Out of some 200,000 compounds screened, about 5,100 (2.5%) were called active. Many of the other results were omitted from the sample, so actives are more common in it than they were. Unmarked numbers belong to inactive results.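 The calls were made as follows: active = activation above the screen-wide mean activation plus 3 SD (cut at about 130% in these data); inactive = the rest.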
Test: STAT1 signaling activators, primary screen, cell-based, HTS, luciferase reporter (AID 932);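 also: raw ratio to IFN-gamma control signal so 100% means no change and 0% no light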
Settings: NIH 3T3 STAT1-luciferase reporter, IFN-gamma, luminescence; at 5.5 µM; hits give high values; 100% = IFN-gamma alone, no compound

Row | SMILES | activation (% of control)
1 | Cc1nc(N)c(Br)c(C)c1Br | 96.7%
2 | COc1ccc(-c2nc3cnccn3c2NC(C)(C)CC(C)(C)C)cc1O | 102%
3 | C/C(=N/NS(=O)(=O)c1ccccc1)c1ccc(NC(=O)C(F)(F)F)cc1 | 105%
4 | Nc1ccc(SCCN2C(=O)c3ccccc3C2=O)cc1 | 129% (active)
5 | COc1ccc(N2CCN(C(=O)/C(C#N)=C/c3ccccc3)CC2)cc1 | 105%
6 | CC(NC(=O)Nc1ccc2c(c1)OCO2)c1ccncc1 (centres undefined) | 97.9%
7 | CN1CCN(C(=O)/C(=C\c2ccc3c(c2)OCO3)NC(=O)c2cccs2)CC1 | 98.7%
8 | Cc1ccc(C(=O)Nc2ccc(C)c(S(=O)(=O)N(C)C)c2)s1 | 141% (active)
9 | CNC(=O)c1ccc(NC(=O)c2cccc(C(F)(F)F)c2)cc1 | 98.4%
10 | C/C=C/c1ccc(OCCCCN2CCC(C)CC2)c(OC)c1 | 98.3%
11 | CN(C(=O)c1ccno1)c1nnc(-c2cccnc2)s1 | 102%
12 | CCCc1nc2ccccc2c(C(=O)OCC(=O)c2ccc3c(c2)NC(=O)CO3)c1CC | 100%
13 | CC(=O)Nc1ccc(NC(=O)COc2ncnc3ccccc23)cc1 | 93.2%
14 | COc1ccc(S(=O)(=O)N2CCN(C(=O)c3cc(C)oc3C)CC2)cc1 | 90.8%
15 | O=C(Nc1cccc(CCc2ccccn2)c1)c1ccc(Cl)cc1 | 96.1%
16 | CN(C)c1ccnc2sc3c(=O)n(Cc4ccccc4)cnc3c12 | 78.3%
17 | CN(CCC1CCOCC1)Cc1cn[nH]c1-c1ccc(-c2ccccc2)cc1 | 115%

Row | SMILES | activation (% of control)
18 | CC(Nc1nc(N2CCN(CCO)CC2)nc2ccccc12)c1ccccc1 (centres undefined) | 106%
19 | CCOC(=O)c1ccc2c(c1)nc(SCC(=O)NC(C)C)n2CC | 103%
20 | CCc1nnc(NC(=O)CSc2nc(SC)ns2)s1 | 101%
21 | Cc1nn2c3cc(N4CCOCC4)ccc3nc2c2ccccc12 | 134% (active)
22 | O=C(COc1ccccc1Cl)Nc1ccc(C(=O)c2ccc(C(=O)O)cc2)cc1 | 98%
23 | O=C(NCc1ccccn1)c1cc(Br)ccc1Cl | 104%
24 | CC(C)(C)C1CCC(=NNC(=O)c2ccc(Br)o2)CC1 (centres undefined) | 121%
25 | CCCCOC(=O)c1[nH]c(C)c(C(=O)OC)c1C | 134% (active)
26 | Cc1ccc(N(CC(=O)Nc2cccc(N(C)S(C)(=O)=O)c2)S(C)(=O)=O)cc1 | 92.8%
27 | Cn1c(=O)n(Cc2ccco2)c(=N)c2c3c(sc21)CCCC3 | 103%
28 | N/C(=N\OC(=O)c1ccc([N+](=O)[O-])cc1)c1ccccn1 | 81.4%
29 | CCCC(=O)Nc1cccc(-c2cn3ccsc3n2)c1 | 108%
30 | O=C(COC(=O)CC1CC2CCC1C2)NC(=O)NC1CCCC1 (centres undefined) | 101%
31 | O=C(O)c1ccc(NC(=O)c2cccs2)cc1 | 98.1%
32 | Cc1ncc(CC(=O)n2cc(C(=O)c3cc(Cl)ccc3O)cn2)s1 | 103%
33 | COc1ccc(-c2nn(-c3ccccc3)cc2/C=C\C(=O)Nc2ccc(C(=O)O)cc2)cc1 | 103%
34 | CCn1nnnc1SCC(=O)c1ccc(C)cc1C | 145% (active)

Reference: PubChem BioAssay AID932 (The Scripps Research Institute Molecular Screening Center, 2007)
